Source: PubChem
A selection: hits, their analogues and other compounds. The true share with any hit is near 3%.
OvCa metastasis: ovarian cancer metastasis inhibition, 3D TME model; SKOV3ip1-GFP adhesion/invasion on 3D omental model, fluorescence; Potency, µM (highest dose often 45.8 µM), without a hit: top-dose activity change, negative = inhibition, hits mostly inhibitors; 46,000 tested, 0.1% active; AID 1963576;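 further: potency means the concentration at half of the fitted maximal effect; plate controls were DMSO wells for no effect and tomatine positive control wells for full effect; nearly all actives have a fitted effect of over 65% in size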
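Adhesion/invasion was scored as fixed GFP-labeled SKOV3ip1 cell counts (488/509 nm), normalized to DMSO and tomatine controls. Cancer cells in serum-free medium, with four compound doses (0.36-46 umol/L), sat 2 hr at RT then 16 hr at 37 C on a 48 hr fibroblast/mesothelial/ECM culture.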
p53null 39C kill: selectivity test: cytotoxicity in p53 null cells, nonpermissive temperature; H1299 p53-null (neo) cells, 39C, ATPlite viability, 24 h; Potency, µM (top dose mostly 46.1 µM), for inactives: at the highest dose activity, negative = cell killing, most hits filed as cytotoxic; 55,000 tested, 0.97% active;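 further: potency means the concentration at half of the fitted maximal effect; 0% = DMSO only and -100% = full killing by 100 µM tamoxifen; nearly all actives have a fitted effect of over 50% in size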
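H1299 lung cancer cells, p53-null (H1299-neo) or expressing p53 A138V (H1299-p53A138V), were plated overnight at 37C, then exposed to compounds at up to 46 uM for 24 hr at 39C. Viability was read by ATP-based luminescence.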
PMP22 txn: modulators of PMP22 gene transcription in S16 Schwann cells | S16 Pmp22-F2sN Schwann cells, FLuc/NLuc coincidence luminescence, 24 h | 43,000 tested, 2% active | Potency, µM (highest dose often 57.5 µM), for the others: at the highest dose activity change, negative = inhibition, usual class: inhibitors | AID 1508649; active means clear falling dose curves in both reporters; inconclusive means both reporters move, but less clearly or upward; inactive means either reporter flat; the % is the NLuc reporter signal; further: potency means the concentration at half of the fitted maximal effect; on the % scale 0 is the no-effect control and ±100 the full control effect
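S16 Schwann cells carrying FLuc/NLuc coincidence reporter in the Pmp22 3' UTR treated with compound 24 h at 37C; FLuc then NLuc luminescence read sequentially by dual-luciferase reagents.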
p53null 32C kill: p53 null cell cytotoxicity, permissive temperature; 55,000 tested, 0.62% active; Potency, µM (titrated, usually from 46.1 µM), inactives show at the highest dose activity change, negative = cytotoxicity, actives largely listed as cytotoxic; H1299-neo p53 null cells, ATP luminescence, 24 h, 32C;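 further: potency means the concentration at half of the fitted maximal effect; 0% = DMSO only and -100% = full killing by 100 µM tamoxifen; nearly all actives have a fitted effect of over 55% in size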
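ATP-content luminescence in p53-null H1299-neo cells after 24 h compound exposure (up to 46 uM) at 32C permissive temperature; 0% and 100% killing set by DMSO and 100 uM tamoxifen; Hill-equation AC50.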
S16 viability: S16 Schwann cell cytotoxicity | Potency, µM (highest dose often 57.5 µM), for inactives: at the highest dose activity change, negative = cytotoxicity, actives largely listed as cytotoxic | AID 1508642 | S16 Pmp22-F2sN Schwann cells (luciferase reporters placed in the Pmp22 gene) viability, CellTiter-Glo, 24 h | 43,000 tested, 0.48% active; further: potency means the concentration at half of the fitted maximal effect; on the % scale 0 is the no-effect control and ±100 the full control effect; nearly all actives have a fitted effect of over 65% in size
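Seed 500-1,000 S16 Pmp22-F2sN cells per well in phenol-red-free DMEM with 10% heat-inactivated FBS; pin-add 23 nL compound; incubate 24 h at 37C; add CellTiter-Glo, wait 15 min protected from light; read luminescence.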
mTORC1 inh: reduces mTORC1 signaling in Tsc2 and p53 null MEF cells; Tsc2-/- p53-/- MEF, phospho-rpS6 immunofluorescence/PI, 24 h; Potency, µM (titrated, usually from 38.3 µM), for the others: top-dose activity change, negative = inhibition, most hits filed as inhibitors; 44,000 tested, 0.78% active;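 further: potency means the concentration at half of the fitted maximal effect; plate controls were DMSO for no effect and rapamycin for full effect; nearly all actives have a fitted effect of over 50% in size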
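Readout is phospho-S6 Alexa 488 signal normalized to PI per well, reported as % active cells with thresholds set from rapamycin (7.5 nM) and DMSO controls. Cells: Tsc2-/-, p53-/- MEFs, 24 hrs compound at 37 C; PI cell number serves as viability.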
NLuc saturating: NanoLuc enzyme inhibition artifact for PMP22 screen; shares compounds with PMP22 txn; Secreted NLuc enzyme (filtered S16 cell medium), Nano-Glo luminescence; Potency, µM (top dose mostly 57.5 µM), inactives show at the top dose activity change, negative = inhibition, hits mostly inhibitors; 690 tested, 4% active; further: potency means the concentration at half of the fitted maximal effect; on the % scale 0 is the no-effect control and ±100 the full control effect
NLuc Km ctr: NanoLuc inhibition at Km substrate, PMP22 artifact check; AID 1508639; secreted NLuc enzyme, coelenterazine luminescence, Km conditions; shares compounds with PMP22 txn; 690 tested, 5% active; Potency, µM (titrated, usually from 57.5 µM), for the others: top-dose activity change, negative = inhibition, most hits filed as inhibitors; further: potency means the concentration at half of the fitted maximal effect; on the % scale 0 is the no-effect control and ±100 the full control effect
FLuc ctr PMP22: inhibits firefly luciferase, PMP22 counter-screen; shares compounds with PMP22 txn; purified P. pyralis FLuc, luminescence, 10 min; Potency, µM (highest dose often 57.5 µM), for inactives: at the top dose activity, negative = inhibition, actives largely listed as inhibitors; 690 tested, under 10 active; further: % of control where 0% means no effect
Target sequence (P08659 whole entry, looked up): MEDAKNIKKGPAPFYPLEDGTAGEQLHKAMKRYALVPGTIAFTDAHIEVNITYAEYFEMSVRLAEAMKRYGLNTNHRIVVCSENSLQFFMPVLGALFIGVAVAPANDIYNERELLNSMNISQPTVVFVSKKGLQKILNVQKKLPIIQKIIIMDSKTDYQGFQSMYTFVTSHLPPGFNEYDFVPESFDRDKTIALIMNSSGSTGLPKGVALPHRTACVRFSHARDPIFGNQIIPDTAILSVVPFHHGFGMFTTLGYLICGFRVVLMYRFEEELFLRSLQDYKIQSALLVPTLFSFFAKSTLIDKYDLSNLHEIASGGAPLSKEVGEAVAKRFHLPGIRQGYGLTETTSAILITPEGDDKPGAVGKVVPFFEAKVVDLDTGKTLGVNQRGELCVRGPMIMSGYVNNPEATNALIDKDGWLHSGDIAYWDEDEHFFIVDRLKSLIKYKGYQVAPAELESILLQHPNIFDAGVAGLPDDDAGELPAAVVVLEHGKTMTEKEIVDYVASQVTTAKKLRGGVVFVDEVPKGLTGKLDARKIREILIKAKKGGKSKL
S16 F2sN tox cnf: S16 Schwann cell cytotoxicity, confirmatory | 690 tested, 7% active | Potency, µM (top dose mostly 57.5 µM), without a hit: top-dose activity change, negative = viability loss, actives largely listed as cytotoxic | S16 Schwann cells viability, CellTiter-Glo ATP luminescence, 24 h | shares compounds with PMP22 txn | AID 1508641; further: potency means the concentration at half of the fitted maximal effect; on the % scale 0 is the no-effect control and ±100 the full control effect
PMP22 txn cnf: confirmation of modulators of PMP22 gene transcription in S16 cells. shares compounds with PMP22 txn. S16 Schwann cells Pmp22-F2sN, dual luciferase, 24 h. Potency, µM (titrated, usually from 57.5 µM), for the others: at the highest dose activity change, negative = inhibition, usual class: inhibitors. 690 tested, 22% active. AID 1508646; active means clear falling dose curves in both reporters; inconclusive means both reporters move, but less clearly or upward; inactive means either reporter flat; the % is the FLuc reporter signal; further: potency means the concentration at half of the fitted maximal effect
PMP22 HiBiT cnf: confirmation of modulators of rat PMP22 protein expression; 95 tested, under 10 active; Potency, µM (series often up to 27.9 µM), without a hit: at the top dose activity change, negative = inhibition, hits mostly inhibitors; shares compounds with PMP22 txn; AID 1508647; S16 Schwann cells Pmp22-HiBiT, luminescence, 48 h
Target sequence (P25094 whole entry, looked up): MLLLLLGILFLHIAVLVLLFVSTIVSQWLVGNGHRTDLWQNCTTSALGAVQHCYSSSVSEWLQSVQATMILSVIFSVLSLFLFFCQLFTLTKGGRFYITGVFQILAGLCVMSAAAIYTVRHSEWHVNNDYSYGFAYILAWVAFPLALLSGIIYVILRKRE
Numbers without * were called inactive. Unless noted, the call rests on the fitted dose curve; in most records, active means well fitted curve in the direction sought with a large enough effect; inconclusive means small, poorly fitted or top-dose-only effect, or another doubt; inactive means no such curve, though single readings can be large; an effect the other way counts as inactive or inconclusive.

How did CC(=O)N1c2c(cc(Br)cc2S(=O)(=O)Nc2ccc(OC(F)(F)F)cc2)CC1C (stereo unspecified) do in these assays?
OvCa metastasis: 14.8%; p53null 39C kill: 27.3%; PMP22 txn: 16µM*; p53null 32C kill: 25.4%; S16 viability: -24.4%; mTORC1 inh: inconclusive; NLuc saturating: 21.7µM*; NLuc Km ctr: 1.53µM*; FLuc ctr PMP22: -5.3%; S16 F2sN tox cnf: 2.8%; PMP22 txn cnf: -30.0%

What do the screens show for `CCCN1CCN(CCCNC(=O)Cn2c(-c3cccs3)cc3cc(Cl)ccc32)CC1`?
OvCa metastasis: inconclusive; p53null 39C kill: -3.3%; PMP22 txn: 10.6µM*; p53null 32C kill: -1.0%; S16 viability: inconclusive; mTORC1 inh: -0.3%; NLuc saturating: 0.7%; NLuc Km ctr: -2.7%; FLuc ctr PMP22: 1.8%; S16 F2sN tox cnf: inconclusive; PMP22 txn cnf: inconclusive

What do the screens show for `CCOc1ccc(Cn2c(CNS(=O)(=O)c3cccc(Cl)c3)nc3cccnc32)cc1`?
OvCa metastasis: -6.0%; p53null 39C kill: 14.2%; PMP22 txn: -15.8%; p53null 32C kill: -2.8%; S16 viability: 6.3%; mTORC1 inh: -0.1%

How did COc1ccc(N(CC(=O)Nc2cc(Cl)ccc2C)S(=O)(=O)c2c(C)noc2C)cc1 do in these assays?
OvCa metastasis: -30.2%; p53null 39C kill: 45.8%; PMP22 txn: 13.5µM*; p53null 32C kill: 20.4%; S16 viability: -4.5%; mTORC1 inh: -17.3%; NLuc saturating: -8.4%; NLuc Km ctr: inconclusive; FLuc ctr PMP22: 1.0%; S16 F2sN tox cnf: -8.1%; PMP22 txn cnf: inconclusive; PMP22 HiBiT cnf: inconclusive

What do the screens show for `Nc1nc(F)nc2c1ncn2[C@@H]1O[C@H](COP(=O)(O)O)[C@@H](O)[C@H]1O`?
OvCa metastasis: -16.6%

What do the screens show for `COC(=O)c1c(-c2ccc(Cl)cc2)noc1N1CCN(c2ccc(F)cc2)CC1`?
OvCa metastasis: -4.8%; p53null 39C kill: inconclusive; PMP22 txn: 3.77µM*; p53null 32C kill: -2.5%; S16 viability: 8.0%; mTORC1 inh: 0.3%; NLuc saturating: -0.9%; NLuc Km ctr: 0.9%; FLuc ctr PMP22: -1.0%; S16 F2sN tox cnf: inconclusive; PMP22 txn cnf: 12.9µM*; PMP22 HiBiT cnf: 76.2%

How did COc1cc(O)c2c(c1)C1OC1C[C@H](O)[C@H](O)C(=O)C=CC[C@H](C)OC2=O (stereo partly specified) do in these assays?
OvCa metastasis: -27.3%

How did CCOC(=O)C1CCN(c2nc(-c3ccc(Br)cc3)nc3ccccc23)CC1 do in these assays?
OvCa metastasis: inactive; p53null 39C kill: 9.3%; PMP22 txn: 15µM*; p53null 32C kill: -13.1%; S16 viability: inconclusive; mTORC1 inh: -0.7%; NLuc saturating: -3.6%; NLuc Km ctr: -2.8%; FLuc ctr PMP22: 5.1%; S16 F2sN tox cnf: -4.0%; PMP22 txn cnf: -8.7%

What do the screens show for `CCc1ccccc1-n1nnc(-c2nsc(NC(=O)c3ccc(C)c(C)c3)n2)c1C`?
OvCa metastasis: inactive; p53null 39C kill: 43.1%; PMP22 txn: inconclusive; p53null 32C kill: 41.4%; S16 viability: -17.1%; mTORC1 inh: -4.0%

What do the screens show for `CCc1cnn2c(NCc3ccc[n+]([O-])c3)cc(N3CCCC[C@@H]3CCO)nc12`?
OvCa metastasis: -2.2%

What do the screens show for `N#CC1=C2SCN(C3CCCCC3)CN2C(=O)CC1c1c(F)cccc1Cl` (stereo unspecified)?
OvCa metastasis: 0.6%; p53null 39C kill: 10.0%; PMP22 txn: 9.46µM*; p53null 32C kill: 3.3%; S16 viability: -1.7%; mTORC1 inh: -0.7%; NLuc saturating: 10.9µM*; NLuc Km ctr: 7.69µM*; FLuc ctr PMP22: -11.0%; S16 F2sN tox cnf: 1.6%; PMP22 txn cnf: -18.1%

How did Cc1ccccc1CN1C(=O)C(O)(c2c[nH]c3ccccc23)c2cc(Cl)ccc21 (stereo unspecified) do in these assays?
OvCa metastasis: -24.0%; p53null 39C kill: inconclusive; PMP22 txn: inconclusive; p53null 32C kill: inconclusive; S16 viability: 1.3%; mTORC1 inh: inconclusive

Results for Cc1cccc(NC(=O)c2sc3nc4c(cc3c2N)CCCCCC4)c1C ?
OvCa metastasis: -10.0%; p53null 39C kill: inconclusive; PMP22 txn: inconclusive; p53null 32C kill: -2.6%; S16 viability: 16.7%; mTORC1 inh: inconclusive; NLuc saturating: -7.0%; NLuc Km ctr: -2.0%; FLuc ctr PMP22: -7.3%; S16 F2sN tox cnf: -0.3%; PMP22 txn cnf: -39.8%

How did COc1ccc(NC(=O)CSc2c3c(nc4ccc(Cl)cc24)CCCC3)cc1Cl do in these assays?
OvCa metastasis: -11.7%; p53null 39C kill: 21.2%; PMP22 txn: 18.9µM*; p53null 32C kill: 12.2%; S16 viability: inconclusive; mTORC1 inh: 1.3%; NLuc saturating: inconclusive; NLuc Km ctr: inconclusive; FLuc ctr PMP22: 5.8%; S16 F2sN tox cnf: inconclusive; PMP22 txn cnf: inconclusive
